# Measurements taken from PubChem BioAssay (NCATS).
# Results filed as inconclusive are left out. The source made the active and inactive calls. Calls come from the whole dose curve; as a rule, active = well fitted inhibition curve with a large enough effect in the signal ratio, with a control signal flat (not every such curve was filed as active); inconclusive = small, poorly fitted or top-dose-only effect, or effect the other way, or a change in a side signal; inactive = flat fitted curve, though single readings scatter; the % refers to the signal ratio.
# Molecular target: Glucocorticoid receptor (Homo sapiens) (UniProt P04150)
# Assay: qHTS assay for small molecule antagonists of glucocorticoid receptor signaling (AID 588533)
# Details: HeLa MMTV-bla, GRE beta-lactamase ratio, antagonist mode, 18 h; series mostly up to 76.8 µM
# Description: NIH Chemical Genomics Center [NCGC] U.S. Environmental Protection Agency [EPA] National Institutes of Environmental Health Sciences [NIEHS] National Toxicology Program [NTP] NCGC Assay Overview The Glucocorticoid receptor (GR), a nuclear receptor subfamily member and its natural ligands includes […] etc. The GR is a validated drug target for inflammation. GR ligands such as dexamethasone are clinically available as anti-inflammatory drugs. Glucocorticoids implicate a role in carbohydrate, protein and lipid metabolisms and programmed cell death. They are also a component of many chemotherapy regimens for the treatment of leukemias, lymphomas, and myelomas because of their role in the induction of apoptosis.
# NCGC Assay Protocol Summary Using a beta-lactamase reporter-gene under control of glucocorticoid response element (GRE), a cell-based assay [CellSensor MMTV-bla HeLa cell line assay developed by Invitrogen] was used to measure GR ligands signaling. CellSensor MMTV-bla HeLa cells were used with assay medium containing 1% charcoal/dextran treated FBS, 0.1 mM NEAA, 1 mM sodium pyruvate and 25mM HEPES. The assay was performed in clear bottom black Greiner 1536-well plates. Library compounds were measured for their ability to inhibit the reporter gene activity. Compounds were screened in a titration series in 1536-well format. […] Data was normalized relative to Dexamethasone control (2 nM, 100%), and DMSO only wells (basal, 0%). Concentration-response titration points for each compound were fitted to the Hill equation yielding concentrations of half-maximal inhibition (IC50) and maximal response (efficacy) values. qHTS protocol for GR beta-lactamase assay in antagonist mode [Step] [Parameter] [Value] [Description] 1. Reagent; 5 uL; 1500 cells/well 2. Incubation; 37 C for 3-5 hrs 3. Compounds; 23 nL; 0.59 nM to 92 uM 4. […] Agonist (Stimulator); 1uL; Dexamethasone at 2 nM (final) concentration 6. Incubation; 37 C for 18 hrs 7. Detection reagent; 1 uL of CCF4-dye 8. Incubation; RT for 2 hrs 9. Detection; Fluorescence; Envision plate reader
# Glucocorticoid receptor (Homo sapiens), sequence (P04150 whole entry, looked up): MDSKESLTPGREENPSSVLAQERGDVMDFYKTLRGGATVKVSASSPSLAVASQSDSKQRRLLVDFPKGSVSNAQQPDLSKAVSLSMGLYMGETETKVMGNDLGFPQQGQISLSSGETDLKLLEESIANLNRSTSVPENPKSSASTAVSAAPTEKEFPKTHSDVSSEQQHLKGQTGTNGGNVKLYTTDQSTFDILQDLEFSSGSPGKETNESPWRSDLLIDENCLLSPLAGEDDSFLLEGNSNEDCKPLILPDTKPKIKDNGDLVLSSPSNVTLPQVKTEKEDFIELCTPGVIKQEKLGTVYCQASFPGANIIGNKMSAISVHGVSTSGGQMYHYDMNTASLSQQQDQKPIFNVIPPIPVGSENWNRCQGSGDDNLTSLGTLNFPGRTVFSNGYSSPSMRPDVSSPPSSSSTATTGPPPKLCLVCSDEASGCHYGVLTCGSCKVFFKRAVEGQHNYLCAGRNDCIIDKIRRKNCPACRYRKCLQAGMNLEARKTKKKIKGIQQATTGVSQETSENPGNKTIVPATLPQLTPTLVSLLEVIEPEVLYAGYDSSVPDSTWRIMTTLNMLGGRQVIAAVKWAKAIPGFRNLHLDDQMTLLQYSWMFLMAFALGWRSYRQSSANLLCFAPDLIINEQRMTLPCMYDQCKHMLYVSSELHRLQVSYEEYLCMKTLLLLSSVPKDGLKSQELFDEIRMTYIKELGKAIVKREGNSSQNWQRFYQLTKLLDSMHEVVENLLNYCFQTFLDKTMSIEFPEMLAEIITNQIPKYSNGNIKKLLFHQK
row,Structure (SMILES),outcome
1,CCCCCCCCCCCC[N+](C)(C)Cc1ccccc1,inactive
2,CN1C(=O)c2ccccc2C1=O,inactive
3,O=C(Oc1ccccc1)c1cccc(C(=O)Oc2ccccc2)c1,inactive
4,CC(C)(C)c1ccc(O)c(O)c1,inactive
5,O=C(c1ccccc1)c1ccccc1,inactive
6,CCN(CC)CCOc1ccc(/C(=C(\Cl)c2ccccc2)c2ccccc2)cc1,inactive
7,O=C(NO)c1ccccc1,inactive
8,O=C(Oc1ccccc1)c1ccccc1O,inactive
9,COC(=O)c1c(Cl)c(Cl)c(C(=O)OC)c(Cl)c1Cl,inactive
10,Cc1cc(C(C)(C)C)c(O)c(C(C)(C)C)c1,inactive
11,CCCCC(CC)COC(=O)c1ccccc1C(=O)O (stereo unspecified),inactive
